According to PubChem BioAssay (NCI):
This is part of a sample that, as a whole, favours compounds with a hit. Of some 83,000 tested, about 20% had one in any assay.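 Results are percent growth after 48 hours of single-concentration exposure. 100 means growth as in untreated cells, lower positive values show inhibition; negative values down to -100 show cell death.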 The source made the active and inactive calls. How the source made its calls: active means growth percent below 10; inactive means the rest.

Assays:
Assay in all cases: NCI-60 one-dose screen, 48 h (100 = growth as untreated, 0 = no growth, -100 = all killed)
Settings in all cases: 10 µM unless noted
[1] = system: DU-145 prostate
[2] = system: K-562 leukemia
[3] = system: MALME-3M melanoma
[4] = system: MDA-MB-231 breast
[5] = system: RXF 393 renal
[6] = system: SF-268 CNS
[7] = system: SF-295 CNS
[8] = system: SF-539 CNS
[9] = system: UACC-257 melanoma
[10] = system: M14 melanoma

Measured: growth

C[C@@H](Oc1cc(C(=O)Nc2ccc(C(=O)N3CCN(C)CC3)cc2)nnc1N)c1c(Cl)ccc(F)c1Cl
inactive: [1] 84.7% | [2] 28.7% | [3] 65.2% | [4] 62.2% | [5] 62.6% | [6] 70.3% | [7] 13.9% | [8] 64.9% | [9] 60.9% | [10] 76.9%

CC[C@@H]1C(=O)N(C)c2cnc(Nc3ccc(C(=O)NC4CCC(N5CCN(CC6CC6)CC5)CC4)cc3OC)nc2N1C(C)C (stereo not given in full)
inactive: [1] 14.6% | [6] 11.2%
active: [2] -6.16% | [3] -80.6% | [4] 5.19% | [5] -30.4% | [7] -36.2% | [8] -85.7% | [9] -67.3% | [10] -57.7%

FC(F)(F)c1ccc(CNc2ccc(Cc3c[nH]c4ncc(Cl)cc34)cn2)cn1
active: [5] -7.15% | [9] 7.18%
inactive: [1] 61.2% | [2] 12.4% | [3] 15.9% | [4] 24.5% | [6] 27.7% | [7] 13.6% | [8] 19.3% | [10] 11.5%

Cc1c(NC(=O)OC[C@@H]2COCCN2)cn2ncnc(Nc3ccc4c(cnn4Cc4cccc(F)c4)c3)c12
active: [3] -27% | [4] 1.06% | [5] -62.4% | [6] -2.37% | [8] -52.4% | [9] -31.3% | [10] -29.3%
inactive: [1] 10.1% | [2] 11.5% | [7] 14.6%

CNS(=O)(=O)Nc1nccc(Cc2c(C)c3ccc(Oc4ncccn4)cc3oc2=O)c1F
active: [3] 4.1% | [9] -5.41%
inactive: [1] 61.3% | [2] 26.2% | [4] 41% | [5] 44.9% | [6] 78% | [7] 70.6% | [8] 68% | [10] 13.3%

CNC(=O)c1cc(Oc2cccc3nc(Nc4ccc(Oc5ccccc5)cc4)ccc23)ccn1
inactive: [1] 83.4% | [2] 41% | [3] 78.2% | [4] 71.6% | [5] 91.3% | [6] 75.4% | [7] 60.2% | [8] 90.8% | [9] 77.2% | [10] 68.6%

CCOc1cc2ncc(C#N)c(Nc3ccc(OCc4ccccn4)c(Cl)c3)c2cc1NC(=O)/C=C/CN(C)C
active: [1] 4.49% | [2] -47.5% | [3] -72.3% | [4] -40% | [5] -77.4% | [6] -36.7% | [10] -82.4%
inactive: [7] 54.1% | [8] 22% | [9] 52.8%

COc1c(OCCCN2CCOCC2)ccc2c3n(c(=NC(=O)c4cnc(N)nc4)nc12)CCN3
active: [3] -21.2% | [5] -40.7% | [7] -15.4% | [8] -51.5% | [9] -13.8%
inactive: [1] 21.8% | [2] 21.8% | [4] 17.1% | [6] 24.6% | [10] 10.4%

Cc1ccc(NC(=O)c2ccc(CN3CC[C@H](N(C)C)C3)c(C(F)(F)F)c2)cc1Nc1nccc(-c2cncnc2)n1
active: [2] -19.6% | [3] -79.2% | [4] -34.5% | [5] -20.2% | [7] -43.9% | [8] -89.6% | [9] -74.7% | [10] -61%
inactive: [1] 30.6% | [6] 17.1%

C#Cc1cccc(Nc2ncnc3cc(OCCOC)c(OCCOC)cc23)c1
inactive: [1] 35.8% | [2] 51.3% | [3] 67.6% | [4] 67% | [5] 46.1% | [6] 62.9% | [7] 84.9% | [8] 81.1% | [9] 85.7% | [10] 48.5%

Cc1cc(Nc2nc(N[C@@H](C)c3ncc(F)cn3)ncc2Cl)n[nH]1
inactive: [1] 99.5% | [2] 77.6% | [3] 56.4% | [4] 83.8% | [5] 24.4% | [6] 72% | [7] 94.4% | [8] 80.8% | [9] 71.1% | [10] 58.7%

c1cc(OCCN2CCCCC2)cc(-c2n[nH]c3ccc(-c4ncn[nH]4)cc23)c1
inactive: [1] 62.4% | [2] 36.9% | [3] 13.5% | [4] 54.7% | [5] 90.3% | [6] 77.8% | [7] 92.3% | [8] 49.4% | [9] 70.8% | [10] 22.9%

O=C1NC(=O)C(c2cnc3ccccn23)=C1c1cn2c3c(cc(F)cc13)CN(C(=O)N1CCCCC1)CC2
inactive: [1] 68.7% | [2] 27.9% | [3] 64.6% | [4] 70.2% | [5] 16.6% | [6] 64.7% | [7] 35.7% | [8] 53.8% | [9] 67.1% | [10] 50.7%

CCOc1cccc(/C=N/NC(=O)c2ccccc2Nc2ccnc(C(F)(F)F)c2)c1O
inactive: [1] 26.2% | [2] 15.5% | [3] 18.1% | [4] 47% | [5] 23.9% | [6] 13% | [7] 17.7% | [9] 10.2%
active: [8] 0.222% | [10] -29.2%

Cc1cc(-c2cc(O)ccc2Cl)cc2nnc(Nc3ccc(OCCN4CCCC4)cc3)nc12
active: [1] -89.4% | [2] -63.9% | [3] -68.4% | [4] -80.5% | [5] -73.4% | [6] -69.8% | [7] -76.3% | [8] -86.8% | [9] -75.9% | [10] -51.8%

COCCOc1cnc2ccn([C@H](C)c3nnc4c(F)cc(-c5cnn(C)c5)cn34)c(=O)c2c1
inactive: [1] 91.2% | [2] 96.8% | [4] 63.9% | [5] 81.2% | [6] 85.9% | [7] 67.4% | [8] 99.1% | [9] 69.1% | [10] 91.6%
active: [3] 9.06%

CCOc1cc2ncc(C#N)c(Nc3ccc(F)c(Cl)c3)c2cc1NC(=O)/C=C/CN(C)C
active: [1] -56.6% | [2] -16.4% | [3] -77.5% | [4] -38.8% | [5] -83% | [6] -19.9% | [7] 9.82% | [8] -85.9% | [9] -63% | [10] -83.1%

CNC(=O)c1ccc(Nc2ncc(C(F)(F)F)c(NCc3nccnc3N(C)S(C)(=O)=O)n2)cc1
active: [1] 7.63% | [3] -1.87% | [4] 3.13% | [5] -51.1% | [6] 2.86% | [7] 5.63% | [8] -42.7% | [9] -21.5% | [10] 8.04%
inactive: [2] 10.6%

Cn1ccnc1C(=O)/C=C/c1ccc(CC(=O)Nc2ccc(S(F)(F)(F)(F)F)cc2)cc1
active: [1] 8.82% | [2] 0.513% | [4] -2.8% | [5] -70.6% | [6] 7.07% | [7] -6.63% | [8] -84.7% | [10] -27.4%
inactive: [3] 51.4% | [9] 54.6%

COc1ccc(-c2cnc(-c3ccc(Cl)cc3)[nH]2)cc1OC
inactive: [1] 78.7% | [2] 115% | [3] 155% | [4] 78.6% | [5] 91.6% | [6] 78% | [7] 111% | [8] 95.6% | [9] 119% | [10] 115%

C/C=C/C=N/NC(=S)Nc1ccccc1
inactive: [1] 104% | [2] 88.9% | [3] 96.5% | [4] 89.9% | [5] 119% | [6] 100% | [7] 98.9% | [8] 89.5% | [9] 81.1% | [10] 96.5%

C=CC(=O)Nc1cc2c(Nc3ccc(F)c(Cl)c3)ncnc2cc1OCCCN1CCOCC1
inactive: [1] 14.9% | [3] 27.3% | [7] 53.4% | [9] 35.1%
active: [2] 2.24% | [4] 0.732% | [5] -53.1% | [6] -5.09% | [8] -24.4% | [10] -62.3%
